# Screening results: PubChem, NMMLSC
# Hits are enriched below; roughly 0.92% of the tested compounds scored in any of these assays.
# MEP2 TOR yeast – modulators of TOR pathway MEP2-GFP in S. cerevisiae; S. cerevisiae MEP2-GFP strain, flow cytometry GFP, 3 h; 100% = DMSO control level; GFP response vs DMSO, % at 10 µM; 0.51% of 330,000 active; AID 2016;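 active = GFP response versus DMSO above a set limit, roughly screen mean plus 3 SD, cut at about 180% in these data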;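 note: median GFP fluorescence of the barcode-gated MEP2-GFP cells per well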
# RPL19A-GFP yeast – yeast TOR pathway RPL19A-GFP modulation | S. cerevisiae RPL19A-GFP strain, flow cytometry, 3 h; active compounds read low | percent response vs DMSO, % at 10 µM | 0.3% of 330,000 active;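 active = percent response vs DMSO below 50%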;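 note: median channel GFP fluorescence of the barcoded RPL19A-GFP strain; lower means less RPL19A-GFP as with rapamycin TOR inhibition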
# CIT2 TOR yeast – yeast TOR pathway CIT2-GFP modulation; S. cerevisiae CIT2-GFP strain, flow cytometry, 3 h; 100 means same as DMSO wells; GFP response vs DMSO, % at 10 µM; 0.065% of 320,000 active; AID 2029;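 active = GFP response relative to DMSO above a set limit, near the screen mean plus 3 SD, cut at about 150% in these data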;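 note: ratio of well median GFP fluorescence to mean of DMSO wells on the plate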
# AGP1 TOR yeast – modulators of TOR pathway AGP1-GFP in S. cerevisiae. S. cerevisiae AGP1-GFP multiplex flow cytometry, 3 h; GFP as percent of DMSO wells. AID 2066. 0.02% of 320,000 active. GFP response vs DMSO, % at 10 µM;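 active = GFP response relative to DMSO above a set limit, near screen average plus 3 SD, cut at about 150% in these data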;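 note: median GFP channel fluorescence of the gated AGP1 strain per well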
# LAP4-GFP MLPCN – alters LAP4-GFP fluorescence in TOR pathway yeast screen; AID 2023; 0.34% of 320,000 active; GFP response vs DMSO, % at 10 µM; S. cerevisiae LAP4-GFP multiplex, flow cytometry GFP, 3 h; median GFP as percent of DMSO wells;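 active = GFP response vs DMSO above a set limit, about the screen mean plus 3 SD, cut at about 150% in these data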
# LAP4-GFP pick2 – yeast LAP4-GFP modulation, second cherry pick | AID 2621 | shares compounds with LAP4-GFP MLPCN | 20% of 590 active | GFP response vs DMSO, % at 10 µM | S. cerevisiae LAP4-GFP strain, flow cytometry GFP, 3 h;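 active = GFP signal as percent of the solvent control above about 150%, meaning raised reporter expression, limit read from the data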
# MEP2-GFP pick2 – second confirmation of modulators of TOR reporter MEP2-GFP in yeast. AID 2622. shares compounds with LAP4-GFP MLPCN. S. cerevisiae MEP2-GFP strain, flow cytometry GFP, 3 h. GFP response vs DMSO, % at 10 µM. 10% of 590 active;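 active = GFP signal above 150% of the solvent control wells, that is a rise of more than half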;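 note: median channel GFP fluorescence of all gated yeast cells per well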
# RPL19A-GFP pick2 – yeast RPL19A-GFP TOR reporter modulation, second cherry pick | shares compounds with LAP4-GFP MLPCN | S. cerevisiae RPL19A-GFP strain, flow cytometry GFP, 3 h; active compounds read low; 100% means same as DMSO wells | GFP response vs DMSO, % at 10 µM | 3% of 590 active | AID 2623;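 active = under 65% GFP response relative to DMSO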;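 note: median GFP channel fluorescence per well over the all cells gate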
# CIT2-GFP pick2 – reconfirmed modulator of CIT2-GFP TOR reporter in yeast; GFP response vs DMSO, % at 10 µM; shares compounds with LAP4-GFP MLPCN; 8% of 590 active; S. cerevisiae CIT2-GFP strain, flow cytometry GFP, 3 h; DMSO control wells read 100%;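 active = GFP response vs DMSO above about 150%, limit read from the data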;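 note: median green fluorescence per well over all gated yeast cells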
# AGP1 GFP CP2 – second confirmation of modulators of TOR reporter AGP1-GFP in yeast; 590 tested, under 10 active; S. cerevisiae AGP1-GFP strain, flow cytometry GFP, 3 h; AID 2643; shares compounds with LAP4-GFP MLPCN; percent response vs DMSO, % at 10 µM;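 active = over 150 percent of DMSO response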;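 note: median GFP channel fluorescence over all cells without mother daughter split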
# s288c autofluor – compound is autofluorescent in yeast s288c cells; shares compounds with LAP4-GFP MLPCN; S. cerevisiae s288c, 520 nm autofluorescence, flow cytometry, 3 h; active compounds read high; zero means same as solvent-only cells; fluorescence change (kMESF span) at 33 µM; 610 tested, under 10 active;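 active = fluorescence span over the dose series, or activity score, above about 33, limit read from the data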
# s288c autofl DR – TOR screen hit shows autofluorescence in yeast s288c. shares compounds with LAP4-GFP MLPCN. S. cerevisiae s288c parental, compound autofluorescence, flow cytometry, 3 h. fluorescence change (span) at 33 µM. 110 tested, under 10 active. AID 488829;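 active = fluorescence change span, or the activity score built from it, above 25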
# TORC1 bypass gr – stops wildtype yeast growth while TORC1 bypass cells still grow; shares compounds with LAP4-GFP MLPCN; S. cerevisiae BY4741 spot growth rating, 48-72 h; active compounds read low; growth rating (0-3) at 30 µM; 120 tested, under 10 active;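 active = growth rating at most 1 for wild type yeast while the TORC1 bypass strain still grows fully, rated 3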
# Numbers stand for hits; – = inactive; · = no result given.
SMILES,MEP2 TOR yeast,RPL19A-GFP yeast,CIT2 TOR yeast,AGP1 TOR yeast,LAP4-GFP MLPCN,LAP4-GFP pick2,MEP2-GFP pick2,RPL19A-GFP pick2,CIT2-GFP pick2,AGP1 GFP CP2,s288c autofluor,others
Cc1ccc(S(=O)(=O)/N=C(/Sc2ccccc2C(=O)O)c2ccccc2)cc1,–,–,–,–,–,–,–,–,–,–,·,
CC(=O)c1ccc(N(CC(=O)NC2CCCC2)C(=O)c2csnn2)cc1,–,–,–,–,–,·,·,·,·,·,·,
O=C(CN(C1CCCCC1)S(=O)(=O)c1ccc(Cl)cc1)N1CCOCC1,–,–,–,–,–,–,–,–,–,–,·,
Cc1cc2ccccn2c1C(=O)c1cccc([N+](=O)[O-])c1,–,–,–,–,–,·,·,·,·,·,·,
COCCSc1nnc(NC(=O)Cc2ccc(OC)cc2)s1,–,–,–,–,–,·,·,·,·,·,·,
CCC(=O)NC(c1ccc(C)cc1)c1cc(Cl)c2cccnc2c1O (stereo unspecified),–,–,–,–,–,·,·,·,·,·,·,
CCN(CC)c1ccc2cc(-c3nnc(-c4ccccc4)o3)c(=O)oc2c1,–,–,–,–,–,·,·,·,·,·,·,
Cc1cc(C)n(CC(=O)NC2CCCCC2C)c(=O)c1C#N (stereo unspecified),–,–,–,–,–,·,·,·,·,·,·,
CN(C)c1ccc(C(=O)c2ccc(O)cc2O)cc1,–,–,–,–,206.4,–,–,–,–,–,·,
CS(=O)(=O)c1sc(C#N)c2c1C(=O)CC(c1ccccc1)C2 (stereo unspecified),–,–,–,–,209.1,·,·,·,·,·,–,
Cc1ccc(S(=O)(=O)/N=C(\Sc2ccccc2)c2ccccc2)cc1,–,–,–,–,173.6,·,·,·,·,·,–,
Cc1cccnc1Nc1nc(-c2ccccn2)cs1,–,–,–,–,–,165,155,–,–,–,–,
CCCCOc1ccc(C2OC34CCCCC3C(C#N)(C#N)C2(C#N)C(=N)O4)cc1 (stereo unspecified),–,–,–,–,–,·,·,·,·,·,·,
CCOc1ccc(NC(=O)CN2CCC(n3cnc4cc(F)ccc43)CC2)cc1,–,–,–,–,–,·,·,·,·,·,·,
Cc1cc(NC(=O)c2ccc(Cl)cc2)cc(C)c1OCC(=O)N1CCOCC1,–,–,·,–,–,·,·,·,·,·,·,
Cc1cccc(N2CC(C(=O)Nc3ccc(S(=O)(=O)N4CCCCC4)cc3)CC2=O)c1C (stereo unspecified),–,–,–,–,–,·,·,·,·,·,·,
CC(OC(=O)CC1CCCCC1)C(=O)Nc1ccc(F)cc1 (stereo unspecified),–,–,–,–,–,·,·,·,·,·,·,
Cc1ccc2c(c1)nnn2C1CCN(S(=O)(=O)c2ccc(C(=O)N(C)C3CCCCC3)cc2)CC1,–,–,–,–,–,–,–,–,–,–,·,
O=C1c2ccccc2C(=O)N1SC1CCCCC1,–,–,–,–,–,–,–,–,–,–,·,
CC(C)CCC(O)(c1ccccc1)C(CN1CCOCC1)c1ccccc1 (stereo unspecified),–,–,–,–,–,·,·,·,·,·,·,
Cc1ccc(/C=C2/C(=O)ON=C2c2ccccc2)o1,–,–,–,–,257.1,·,·,·,·,·,–,s288c autofl DR=–;TORC1 bypass gr=–
Cc1ccc(NS(=O)(=O)c2cc(NC(=O)c3ccc4c(c3)NC(=O)CS4)ccc2C)c(C)c1,–,–,–,–,–,·,·,·,·,·,·,
Cc1ccc(C(=O)O)cc1N1C(=O)c2cccc3c([N+](=O)[O-])ccc(c23)C1=O,–,–,–,–,–,·,·,·,·,·,·,
O=C1OC(c2ccccc2)c2ccccc21 (stereo unspecified),–,–,–,–,–,·,·,·,·,·,·,
CCC(C)(C(=O)NC1CCCCC1)N(C(=O)C1CCC(=O)N1)c1ccc(C)cc1 (stereo unspecified),–,–,–,–,–,·,·,·,·,·,·,
SMILES,MEP2 TOR yeast,RPL19A-GFP yeast,CIT2 TOR yeast,AGP1 TOR yeast,LAP4-GFP MLPCN,LAP4-GFP pick2,MEP2-GFP pick2,RPL19A-GFP pick2,CIT2-GFP pick2,AGP1 GFP CP2,s288c autofluor,others
C#CCOCCOCCOCCNc1nc(N2CCN(C(=O)CCCCCCCCCCNC(=O)[C@H](CCCCN)n3cc(CCCC(=O)O)nn3)CC2)nc(N2CCN(C(=O)CCCCCCCCCCNC(=O)[C@H](CCCN=C(N)N)n3cc(C[C@@H](C)CC)nn3)CC2)n1,–,–,–,–,177.6,–,164.7,–,–,–,–,
Cc1ccc(-c2ccc(C(=O)Nc3cccc(F)c3)o2)c2ccccc12,–,–,–,–,171,–,–,–,–,–,·,
O=C(Nc1ccc(Cl)cc1)C1C2C=CC3(O2)C1C(=O)N(CCCN1CCCCC1)C3C(=O)NC1CCCCC1 (stereo unspecified),–,–,–,–,–,·,·,·,·,·,·,
Cc1cccc(Nc2nc(-c3ccccn3)cs2)n1,–,–,–,–,173,·,·,·,·,·,–,
CCN1CCN(Cc2c(O)ccc3c2O/C(=C\C=C\c2ccccc2)C3=O)CC1,–,–,–,–,152.9,–,–,–,–,–,·,
Cn1cccc1-c1nc2ccccc2[nH]1,–,–,–,–,–,·,·,·,·,·,·,
